The supplement of paper PMC13380429

Columns and labels:
[1] = test system: Vero E6 infected with SARS-CoV-2; experiment: morphology score (similarity to uninfected cells); higher = more like uninfected cells; conditions: 24 h
[2] = test system: Vero E6 infected with SARS-CoV-2; experiment: SARS-CoV-2 infection rate relative to infected DMSO; higher = more infection, active = 60 or less; conditions: 24 h

Q: Which morphology score [1] does the source give for `O=c1[nH]cnc2nc[nH]c12` [hypoxanthine] (10 µM) here?
A: The morphology score was 0.0617.

Q: What about the SARS-CoV-2 infection rate [2] of the same molecule?
A: Its SARS-CoV-2 infection rate is 108% (inactive).

Q: `CC(C)Oc1ccc(-c2nc(-c3cccc4c3CC[C@H]4NCCC(=O)O)no2)cc1C#N` (10 µM) was tested. Which morphology score [1] did it give?
A: The morphology score was 0.181.

Q: What about the SARS-CoV-2 infection rate [2] of the same molecule?
A: The SARS-CoV-2 infection rate was 96.5% (inactive).

Q: With `CC(C)(O)c1coc(S(=O)(=O)NC(=O)Nc2c3c(cc4c2CCC4)CCC3)c1` (10 µM) as the molecule, how does the morphology score [1] read?
A: The morphology score was 0.0866.

Q: What about the SARS-CoV-2 infection rate [2] of the same molecule?
A: The SARS-CoV-2 infection rate was 93.5% (inactive).

Q: What does the source list for `Cc1cccc(-c2[nH]c(C(C)(C)C)nc2-c2ccc3c(c2)OCO3)n1` (10 µM)?
A: morphology score [1]: -0.132; SARS-CoV-2 infection rate [2]: 115% (inactive)

Q: Which results are given for `Nc1nc2[nH]cnc2c(=S)[nH]1` [thioguanine] (0.833333 µM)?
A: morphology score [1]: 0.218; SARS-CoV-2 infection rate [2]: 98.5% (inactive)

Q: Which results are given for `C[C@]12CC[C@@H]3c4ccc(O)cc4CC[C@H]3[C@@H]1CC[C@@H]2OC(=O)CCC1CCCC1` [estradiol-cypionate] (10 µM)?
A: morphology score [1]: -0.002; SARS-CoV-2 infection rate [2]: 99% (inactive)

Q: For `Nc1cc(C(Cl)=C(Cl)Cl)c(S(N)(=O)=O)cc1S(N)(=O)=O` [clorsulon] (10 µM), which morphology score [1] is on record?
A: Its morphology score is 0.206.

Q: What about the SARS-CoV-2 infection rate [2] of the same molecule?
A: The SARS-CoV-2 infection rate was 98% (inactive).

Q: Which morphology score [1] does the source give for `C[C@@H]1CC[C@@]2(OC1)O[C@H]1C[C@H]3[C@@H]4CC=C5C[C@@H](O[C@@H]6O[C@H](CO)[C@@H](O[C@@H]7O[C@@H](C)[C@H](O)[C@@H](O)[C@H]7O)[C@H](O)[C@H]6O[C@@H]6O[C@@H](C)[C@H](O)[C@@H](O)[C@H]6O)CC[C@]5(C)[C@H]4CC[C@]3(C)[C@H]1[C@@H]2C` [dioscin] (10 µM) here?
A: Its morphology score is 0.0193.

Q: What about the SARS-CoV-2 infection rate [2] of the same molecule?
A: Its SARS-CoV-2 infection rate is 101% (inactive).

Q: Which morphology score [1] does the source give for `COc1ccc(Cl)cc1NC(=O)Nc1cc(C)nc2ccccc12` (10 µM) here?
A: Its morphology score is 0.148.

Q: What about the SARS-CoV-2 infection rate [2] of the same molecule?
A: Its SARS-CoV-2 infection rate is 96.5% (inactive).
